Compound activity (PubChem)
IL1B secr inh – inflammasome signaling inhibition, IL-1 beta readout. activity change, % at 57.5 µM. THP-1 LPS/ATP IL-1B secretion, AlphaLISA, 16 h; active compounds read low. 4.7% of 360,000 active. AID 743279; in the data active = activity change below about -50%; inconclusive = mostly about -30% to -49%
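THP-1 cells pretreated 1 hr with compounds (up to 57.5 uM final), then stimulated with LPS (250 ng/mL final) plus ATP (1.25 mM final); secreted IL-1B measured by AlphaLISA after 16 hr, decreased signal indicating inhibition.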
LDHA block – inhibitors of human lactate dehydrogenase A; activity change, % (values are at about 110 or 230 µM); purified LDHA, NADH/diaphorase-resazurin fluorescence; active compounds read low; P00338; 0.15% of 480,000 active; in the data active = activity change below about -30%; inconclusive = mostly about -25% to -30%;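 also: plate controls were DMSO wells for no effect and wells without enzyme for full effect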
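Resorufin fluorescence (ex540/em590), read at 0 and 20 min after diaphorase/resazurin addition, reports the NADH left after a 5 min room-temperature reaction of 2 nM human LDH5 with 0.06 mM NADH and 0.2 mM pyruvate.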
RORg inh – inhibitors of mouse ROR gamma transcriptional activity; AID 2551; P51450; Drosophila S2 Gal4-RORgamma UAS-luciferase reporter, 20 h; Potency, µM (highest dose often 53.6 µM), inactives show at the highest dose activity change, negative = inhibition, actives largely listed as inhibitors; 5.4% of 310,000 active; also: potency is read from the fitted curve at half-maximal effect; nearly all actives have a fitted effect of over 60% in size
Target sequence (P51450 whole entry, looked up, the tested form may be a part): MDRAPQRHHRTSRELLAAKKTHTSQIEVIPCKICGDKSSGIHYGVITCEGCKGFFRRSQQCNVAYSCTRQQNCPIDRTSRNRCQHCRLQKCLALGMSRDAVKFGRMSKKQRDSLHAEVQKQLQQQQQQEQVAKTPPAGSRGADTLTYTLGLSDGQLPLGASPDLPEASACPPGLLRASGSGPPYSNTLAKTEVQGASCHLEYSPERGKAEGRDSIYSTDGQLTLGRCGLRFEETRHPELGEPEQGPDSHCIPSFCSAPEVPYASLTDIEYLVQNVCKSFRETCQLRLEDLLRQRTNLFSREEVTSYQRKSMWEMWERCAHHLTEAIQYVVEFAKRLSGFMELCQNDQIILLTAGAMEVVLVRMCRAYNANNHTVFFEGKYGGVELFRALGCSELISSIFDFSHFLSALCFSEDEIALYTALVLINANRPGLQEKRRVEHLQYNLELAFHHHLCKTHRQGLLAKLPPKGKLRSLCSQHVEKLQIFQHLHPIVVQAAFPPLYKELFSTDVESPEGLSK
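Drosophila Schneider cells stably carrying a metallothionein-driven Gal4 DBD–ROR gamma fusion and a UAS-Photinus luciferase reporter were exposed to compound for 1 hr, then induced with copper sulfate (700 uM final) for 20 hr at ambient temperature before luminescence reading.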
DT40 TDP1 no CPT – qHTS for Inhibitors of human tyrosyl-DNA phosphodiesterase 1 (TDP1): qHTS in cells in absence of CPT. 15% of 420,000 active. Potency, µM (doses to about 46.2 µM), inactives show at the top dose activity change, negative = growth inhibition, most hits filed as inhibitors. DT40 Tdp1-/- hTDP1 cells, no CPT, ATP luminescence, 48 h; also: potency is read from the fitted curve at half-maximal effect; nearly all actives have a fitted effect of over 55% in size
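A cellular qHTS used chicken DT40 cells lacking endogenous Tdp1 but carrying stably transfected human TDP1. Compounds were applied without camptothecin, and cell growth kinetics were judged by ATP-dependent luminescence after ≥48 hr.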
TDP1 cell CPT – DT40-hTDP1 cell growth loss with CPT; AID 686979; Potency, µM (highest dose often 46.2 µM), inactives show at the top dose activity change, negative = growth inhibition, hits mostly inhibitors; chicken DT40 Tdp1-/-;hTDP1 cells + 20 nM CPT, ATP luminescence, 48 h; 12% of 420,000 active; also: potency is read from the fitted curve at half-maximal effect; nearly all actives have a fitted effect of over 55% in size
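Cell growth measured by CellTiter-Glo luminescence after a minimum 48 h, 37 C compound exposure with 20 nM CPT in Tdp1-knockout DT40 cells stably expressing hTDP1, seeded 400/well; qHTS titration format.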
VP16 counter – counter-screen for ROR gamma inhibitors: Gal4-VP16 reporter; Drosophila S2 Gal4-VP16 UAS-luciferase, luminescence, 20 h; Potency, µM (series often up to 53.6 µM), inactives show at the highest dose activity, negative = inhibition, most hits filed as inhibitors; 3.5% of 310,000 active; AID 2546;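 also: Gal4-VP16 expression switched on by copper sulfate through the metallothionein promoter; potency is read from the fitted curve at half-maximal effect; nearly all actives have a fitted effect of over 50% in size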
The depositor's hits bear a star; ? = inconclusive; . = not tested or not shown; ! = a repeat was not active; [ ] = dose if it differs, or a comment. Hits are enriched below; roughly 18% of the tested compounds scored in any of these assays. Unless noted, calls follow the shape of the dose curve; as a rule, active = well fitted curve in the direction sought with a large enough effect; inconclusive = small, poorly fitted or top-dose-only effect, or another doubt; inactive = no such curve, though single readings can be large; an effect the other way counts as inactive or inconclusive. Unless noted, % is scaled to controls: 0 for no effect and ±100 for the full control effect.

SMILES	IL1B secr inh	LDHA block	RORg inh	DT40 TDP1 no CPT	TDP1 cell CPT	VP16 counter
COc1ccc(-n2c(=S)[nH]c3cc(C(=O)Nc4ccccc4OC)ccc3c2=O)c(OC)c1	-9.3	-9.6	1.58µM*	?	-20.9%	4.47µM*
ClC(Cl)(c1nnnn1-c1ccccc1)c1nnnn1-c1ccccc1	-120.4*	-5.7	10µM*	2.59µM*	1.3µM*	5.01µM*
CCSc1nnc(SCC(=O)c2c(N)n(C)c(=O)n(C)c2=O)s1	35.5	-8.4	.	23.1µM*	?	.
CCN(CC)CCNC(=O)C1CCCN(c2nnc(C)c3c(C)n(-c4ccc(Cl)cc4)nc23)C1 (configuration not stated)	.	4.8	.	?	?	.
COc1ccc(CNC(=O)Cc2c(C)c3ccc(OC)c(OC)c3oc2=O)cc1	.	0.3	.	.	.	.
COc1ccccc1S(=O)(=O)Cc1ccc(C(=O)N2CCN(c3cccc(Cl)c3)CC2)o1	13.6	5.4	-47.3%	5.8µM*	6.51µM*	-5.5%
CCOC(=O)c1cc2cc(Oc3cccc(C)c3)ccc2[nH]1	.	8.5	.	.	.	.
COc1ccc2[nH]c(=O)c(CN(Cc3cccs3)C(=S)NCC3CCCO3)cc2c1 (configuration not stated)	-3.9	0.0	38.5%	23.1µM*	23.1µM*	-18.5%
CN(C)C1=NCCN1CC1CCCCCC1	-1.1	-3.9	.	?	-22.2%	.
O=C(Nc1ccncc1)c1ccc2c(c1)S(=O)(=O)c1ccccc1C2=O	1.9	0.7	13.3%	11.6µM*	14.6µM*	-6.6%
COc1ccc(-c2cc(Cl)cc3c(=O)c4ccccc4n(C)c23)cc1F	-11.6	-9.5	13.8%	20.6µM*	18.4µM*	-2.3%
CC1=Nc2ccccc2/C1=C\c1sc(Nc2ccc(C)cc2)nc1O	-52.9*	-8.6	33.4%	0.92µM*	0.581µM*	-13.4%
CC(=O)Nc1cccc(NC(=S)Nc2ccc(F)cc2F)c1	16.4	5.6	20.4%	-0.7%	-0.4%	-12.8%
NC(=S)Nc1cc(Cl)cc(Cl)c1	.	-2.1	-33.3%	?	?	-5.9%
Cc1cccc(C)c1NC(=O)NNC(=O)c1cc(C(C)(C)C)nn1Cc1ccccc1	-4.5	-4.7	-29.0%	?	-14.7%	1.8%
COC(=O)c1cccc(-c2ccc(C=O)o2)c1	.	-1.8	.	.	.	.
COc1ccc(OC2C(=O)N(Cc3ccc(F)cc3)C2c2ccc(OC)c(OC)c2)cc1 (configuration not stated)	?	-11.6	14.1%	-12.3%	29.1µM*	-1.9%
Cc1ccc(C)c(NC(=O)c2sc(Cl)nc2-c2ccccc2)c1	8.5	-3.8	-16.1%	?	?	10.6%
CC(NC(=S)NCCc1ccccc1)C(c1cccs1)N1CCN(Cc2ccccc2)CC1 (configuration not stated)	-24.0	2.7	5.01µM*	?	16.4µM*	?
CCCCOc1cccc(C(=O)N(Cc2cccs2)c2ccc(OC)cc2)c1	.	4.6	.	6.51µM*	?	.
COc1ccc(Cc2nnc(N/N=C/c3ccc(O)cc3O)[nH]c2=O)cc1OC	-53.4*	5.1	22.4%	5.8µM*	5.8µM*	-12.7%
Cc1cccc(NC(=O)CN(C)C(=O)Cc2ccc3ccccc3c2)c1C	.	4.4	.	.	.	.
Fc1ccc(-c2nc(-c3ccccc3)c(-c3ccc(F)cc3)o2)cc1	.	-5.7	.	.	.	.
CCCCCCCCc1ccc(/C(C=[N+](C)C)=C/N(C)C)cc1	.	1.4	.	.	.	.
CCOC(=O)C(CC)Sc1ccc2nnc(-c3cccnc3)n2n1 (configuration not stated)	26.7	1.8	16.0%	?	14.1µM*!	-9.2%
SMILES	IL1B secr inh	LDHA block	RORg inh	DT40 TDP1 no CPT	TDP1 cell CPT	VP16 counter
CCCOc1ccc(C(=O)NNC(=S)NC(=O)c2ccco2)cc1	-3.7	-7.0	-33.7%	2.91µM*	3.26µM*	-19.8%
CCCC(=O)NNC(=O)CCC(=O)Nc1ccccc1Cl	1.4	-6.5	7.4%	-3.7%	11.8%	0.7%
COc1ccccc1N1CCN(C(=O)c2ccc(CN3CCc4ccccc4C3)cc2)CC1	-14.1	1.7	2.5%	?	16.4µM*	7.7%
CCCOc1ccc(CC(=O)NCc2ccco2)cc1OC	8.7	-2.2	11.2µM*	-9.7%	19.7%	4.8%
Cc1ccc(C(C(=O)Nc2ccc(C(C)C)cc2)N(C)C(=O)c2ccc(=O)[nH]c2)cc1 (configuration not stated)	-14.7	-1.2	-29.8%	18.4µM*	-10.3%	-3.1%
COc1ccc(/C=C2\Cc3ccccc3C2=O)cc1Br	.	4.9	.	.	.	.
O=C(O)Cc1ccc(NC(=O)c2cnccn2)cc1	6.6	-1.7	11.2µM*	-21.7%	1.1%	?
O=C(O)CSc1nc2sc3c(c2c(=O)n1-c1ccccc1)CCC3	40.8	-1.0	-11.4%	-28.0%	2.0%	-1.6%
Cc1ccc2[nH]c3c(c2c1)CCCC3=O	-0.2	-0.9	31.4%	4.8%	-4.5%	-1.0%
COc1ccc(S(=O)(=O)N2CCCC2c2cccs2)cc1 (configuration not stated)	0.0	-1.7	29.8%	8.2µM*	5.8µM*	-11.6%
CCOC(=O)c1c(C)n(-c2ccc(OC)cc2)c2ccc(O)c(CN(C)C)c12	-29.8	-2.0	-12.5%	16.4µM*	25.9µM*	-7.7%
O=C(Nc1ccc2c(c1)OCCO2)c1cc(F)c(F)cc1Cl	-4.9	-2.4	.	-0.1%	0.9%	.
CC(C)c1ccc(NC(=O)C2(C)Cc3c(-c4ccc(C(N)=O)cc4)ccnc3O2)cc1 (configuration not stated)	9.4	-5.7	.	16.4µM*	16.4µM*	.
CCOc1ccc2nc(N(Cc3cccnc3)C(C)=O)sc2c1	.	-5.2	.	-6.4%	20.3%	.
CN(C)c1ccc(CNC(=O)C2(C)Cc3c(-c4ccc5c(c4)OCO5)ccnc3O2)cc1 (configuration not stated)	0.0	0.4	.	3.66µM*	4.61µM*	.
O=C(Nc1ccc2c(c1)OCCO2)c1c(Cl)cccc1Cl	-28.4	-4.9	.	?	6.6%	.
c1ccc(CC[C@@H]2CC[C@@H](CCc3ccccc3)N2)cc1	-2.1	1.6	.	18.4µM*	11.6µM*	.
